Source: PubChem BioAssay (NCI)
This is part of a sample that, as a whole, favours compounds with a hit. Of some 79,000 tested, about 15% had one in any assay. Rule as the data show it: active = growth inhibition above about 70%; inactive = the rest.

Key:
[1] = NCI Yeast Anticancer Drug Screen. Data for the rad50 strain (AID 155);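 also: 0% = growth of vehicle-only cultures of the same strain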; conditions: S. cerevisiae rad50 strain growth inhibition; at 50.0 µM; active compounds read high
Method in brief: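 Cells are treated with compound, grown, and their growth is then scored against vehicle-only cultures of the same repair-deficient yeast strain.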

[2] = NCI Yeast Anticancer Drug Screen. Data for the mec2-1 strain (AID 157); conditions: S. cerevisiae mec2-1 strain, at 50.0 µM, active compounds read high
Method in brief: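 Cells of the genetically defined mec2-1 yeast strain are incubated with test compound. Inhibition of growth is calculated against vehicle-treated controls.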

[3] = NCI Yeast Anticancer Drug Screen. Data for the sgs1 mgt1 strain (AID 161);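 also: 0% = growth of cultures given vehicle only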; conditions: S. cerevisiae sgs1 mgt1 strain, at 50.0 µM, active compounds read high
Method in brief: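 Test agents were incubated with a DNA-repair-mutant yeast strain. Growth was then read and compared against vehicle-treated controls.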

[4] = NCI Yeast Anticancer Drug Screen. Data for the cln2 rad14 strain (AID 165);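 also: 0% = growth equal to vehicle treated cultures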; conditions: S. cerevisiae cln2 rad14 strain, at 50.0 µM, active compounds read high
Method in brief: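 The screen exposed genetically defined yeast (cln2 rad14) to test compounds and scored growth inhibition relative to vehicle-treated controls.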

[5] = NCI Yeast Anticancer Drug Screen. Data for the bub3 strain (AID 167); conditions: S. cerevisiae bub3 mutant strain, at 50.0 µM, active compounds read high
Method in brief: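 Part of a panel of yeast mutants defective in DNA damage repair or cell cycle regulation. Each strain is grown with compound, and inhibition is calculated relative to solvent-treated cultures.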

[6] = NCI Yeast Anticancer Drug Screen. Data for the mlh1 rad18 strain (AID 175); conditions: S. cerevisiae mlh1 rad18 strain growth inhibition; at 50.0 µM; active compounds read high
Method in brief: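 Compound-treated yeast growth, normalised to vehicle controls. Strain bears defined DNA repair mutations.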

Measured: growth inhibition

O=C(O)CCc1ccc2c(c1)C(=O)CC2
inactive: [1] -35% | [2] -27.9% | [3] -23.2% | [4] -16.1% | [5] -3.95% | [6] -37.4%

C=CCNC(=S)NN(C)C
inactive: [1] -42% | [2] -16% | [3] -16.9% | [4] -51.5% | [5] -28.2% | [6] -16.4%

Cc1cc(C)c(Br)cc1C
inactive: [1] 4.9% | [2] 15% | [3] 5.8% | [4] 3.4% | [5] 3% | [6] -5.35%

COC1=CC(=O)C=C(C)C1=O
inactive: [1] 19.4% | [2] -11.9% | [3] -8.1% | [4] 29.7% | [5] 4% | [6] 2%

CC(=O)C(C)(C)CCC(C)(C)C(C)=O
inactive: [1] 2.95% | [2] -12.6% | [3] -4% | [4] 13.1% | [5] 8.4% | [6] -20.6%

COC(=O)c1ccccc1N=NNc1ccc(C(F)(F)F)c([N+](=O)[O-])c1
inactive: [1] -10.4% | [2] -1.85% | [3] 16.1% | [4] -2.35% | [5] 9.95% | [6] -11.7%

CC1CCCNC1C (stereo unspecified)
inactive: [1] -21% | [2] -24.1% | [3] -11.1% | [4] -29% | [5] -3.25% | [6] 8.25%

CCCCCC(C(C)=O)C(C)=O
inactive: [1] -17.5% | [2] -19.6% | [3] -15.1% | [4] 0.45% | [5] -15.8% | [6] -15.6%

CCC#CCN(CCC)CCC
inactive: [1] -8.55% | [2] 7.1% | [3] -10.7% | [4] -41.1% | [5] -17.9% | [6] -18.9%

CCOC(=O)C1=NN(c2ccccc2)C(=O)/C1=C\N1C(=O)/C(=C/c2cccc(OC)c2O)SC1=S
inactive: [1] 30.5% | [2] 8.55% | [3] 31.6% | [4] 20.4% | [5] -0.35% | [6] 21.6%

O=C(c1ccccc1)C(c1ccccc1)(c1ccccc1)c1ccccc1
inactive: [1] -4.1% | [2] 6.2% | [3] -17.3% | [4] -30% | [5] -10.2% | [6] 24.1%

O=C1OC(c2ccccc2)N(C(=O)c2ccccc2)C1Cc1ccc(OCc2ccccc2)cc1 (stereo unspecified)
inactive: [1] -30.5% | [2] -6.4% | [3] -5.65% | [4] -13.7% | [5] 0.95% | [6] 5.75%

CC(=O)Nc1ccc(/C=N/NS(=O)(=O)c2ccc(C)cc2)cc1
inactive: [1] 0.3% | [2] 34.7% | [3] 16.9% | [4] -1.85% | [5] 30.6% | [6] 17.1%

Cc1ccc(C(=O)NCCN2CCCC2)c([N+](=O)[O-])c1OCc1ccccc1
inactive: [1] 6.15% | [2] -20% | [3] 4.8% | [4] -22.9% | [5] -4.85% | [6] -5.8%

N#CCCNC(CC(=O)O)C(=O)O (stereo unspecified)
inactive: [1] 10.7% | [2] 1.55% | [3] 14.4% | [4] -13.2% | [5] 0.5% | [6] -4.85%

C[N+](C)(C)CC(=O)N/N=C(\C(=O)NC1=C(Cl)C(=O)c2ccccc2C1=O)C(C#N)c1csc(-c2ccc([N+](=O)[O-])cc2)n1 (stereo unspecified)
inactive: [1] 14.8% | [2] 26.6% | [3] -5.8% | [4] 17.6% | [5] 33.5% | [6] 19.9%

N#CC1=C(N)N(c2ccccc2)C(c2ccco2)C1(C#N)C#N (stereo unspecified)
inactive: [1] 4.85% | [2] 13.3% | [3] 9.85% | [4] 3.35% | [5] -13.7% | [6] 6.25%

CCOc1ccc(N=Nc2c(O)n(-c3ccc(Br)cc3)c(=S)n(-c3ccc(OC)cc3)c2=O)cc1
inactive: [1] 28.8% | [2] -8.7% | [3] -9.1% | [4] -24.4% | [5] 1.35% | [6] 2.3%

Nc1cccc2ccc(Cl)nc12
inactive: [1] 37.9% | [2] 19.4% | [3] 14.2% | [4] 9.7% | [5] 16.3% | [6] -5%

O=C(O)CCC(=O)Oc1ccc(O)c2c1CCCC2=O
inactive: [1] -6.95% | [2] 1.65% | [3] -0.95% | [4] -17.8% | [5] -1.3% | [6] -9.15%

COC(=O)C(C)c1cc2ccccc2[nH]1 (stereo unspecified)
inactive: [1] -8% | [2] -8.65% | [3] 0.9% | [4] -11.4% | [5] -46.7% | [6] 0.75%

Cc1c2sc3ccccc3[nH]c2nc2[nH]c3ccccc3sc12
inactive: [1] -24.9% | [2] -10.7% | [3] -25.1% | [4] 2.35% | [5] 11% | [6] 0.95%

C[C@@]12CCC[C@H]1[C@@H]1CC=C3C[C@@H](S)CC[C@]3(C)[C@H]1CC2
inactive: [1] -6.75% | [2] 4.5% | [3] -3.25% | [4] -31.1% | [5] -6.9% | [6] -13.7%

CN(C)C(=S)N(C)C
inactive: [1] -37.1% | [2] -33% | [3] -17.4% | [4] 0.45% | [5] -23.2% | [6] -23.7%

COC(=O)/C=C1/Nc2c(N)nc(N)nc2NC1=O
inactive: [1] 15.1% | [2] 8.2% | [3] 5.95% | [4] -2.1% | [5] -0.9% | [6] 3.15%

CN1CCOC1(C)CO (stereo unspecified)
inactive: [1] 3.85% | [2] -16.7% | [3] -10.3% | [4] -20.6% | [5] -8.5% | [6] -55%

CC(C)S(=O)(=O)C(C)C
inactive: [1] 5.1% | [2] 0.35% | [3] -8.65% | [4] 11.7% | [5] -13.6% | [6] -5.85%

Nc1ccc(Cl)c(S(=O)(=O)O)c1
inactive: [1] 21.7% | [2] -4.35% | [3] 7.05% | [4] 8.4% | [5] 10.4% | [6] 17.1%

O=C(c1ccc(F)cc1)c1cccc(C(=O)c2ccc(F)cc2)n1
inactive: [1] -16.8% | [2] -24% | [3] -29.9% | [4] 8.15% | [5] -3.4% | [6] -36.1%

COC(=O)NC1C(=O)CCC(=O)C1C(N)=O (stereo unspecified)
inactive: [1] -23.4% | [2] -7.65% | [3] -17.4% | [4] -17.5% | [5] -0.3% | [6] -12.4%

CN(C)/C=N/NC(=O)c1ccccc1N
inactive: [1] -15% | [2] -15.7% | [3] -6.75% | [4] -11.6% | [5] 2.15% | [6] 0.55%

CC(C)=CC(Cc1ccccc1)S(=O)(=O)c1nc2ccccc2s1 (stereo unspecified)
inactive: [1] 8.8% | [2] 33.4% | [3] 12.1% | [4] 9.4% | [5] 31.2% | [6] -16.9%

O=C(O)CCCc1ccc2c(c1)-c1ccccc1S2=O (stereo unspecified)
inactive: [1] 0.65% | [2] 3.8% | [3] 1.25% | [4] -3.6% | [5] -4% | [6] 13.1%

Brc1ccc(N=N/C(=N/Nc2ccccc2)c2ccc(/C=N/Nc3ccccc3)cc2)cc1
inactive: [1] 45.8% | [2] 24.4% | [3] 14.6% | [4] 29.2% | [5] 15% | [6] 34.4%

O=S1C2CCC(Br)C1CCC2Br (stereo unspecified)
inactive: [1] 7.95% | [2] -6.15% | [3] 23.1% | [4] -5.35% | [5] 5.5% | [6] 12.4%

N#CC(/C(CCCC(=O)Nc1cccc([N+](=O)[O-])c1)=N/NC(=O)c1cc2ccccc2cc1O)c1ccccc1 (stereo unspecified)
inactive: [1] 41.4% | [2] 41.4% | [3] -17.2% | [4] 9.4% | [5] 36.8% | [6] 38%

CC(C)OCCOCCO
inactive: [1] 7.65% | [2] -10.5% | [3] -4.85% | [4] -24.9% | [5] 10.1% | [6] -1.2%

CCOC(=O)C1=CC(=O)CC(C)(C)O1
inactive: [1] -2.6% | [2] 7.55% | [3] -1.65% | [4] -5.75% | [5] -0.8% | [6] 1.95%

O=C(OCCOCBr)c1ccccc1
inactive: [1] -9.75% | [2] -32.5% | [3] 19.9% | [4] 18% | [5] 31.1% | [6] -14.3%

COc1cc(N=C(N)N=C(N)N)c2ncccc2c1
inactive: [1] -3.1% | [2] -18.1% | [3] -11.9% | [4] -41% | [5] -3.75% | [6] -13.2%

O=c1[nH]ncc2ccccc12
inactive: [1] -3.1% | [2] -16.2% | [3] -3.95% | [4] -53.5% | [5] -4.75% | [6] -2.45%
